{"source": "patent US20040191812", "about": "“Target-dependent transcription using deletion mutants of N4 RNA polymerase” (published 2004)", "key": {"[1]": {"target": "T1, N4 mini-vRNAP (His-tagged) (Bacteriophage N4, UniProt Q859P9 SEQ:34-1143)", "T1 chain": "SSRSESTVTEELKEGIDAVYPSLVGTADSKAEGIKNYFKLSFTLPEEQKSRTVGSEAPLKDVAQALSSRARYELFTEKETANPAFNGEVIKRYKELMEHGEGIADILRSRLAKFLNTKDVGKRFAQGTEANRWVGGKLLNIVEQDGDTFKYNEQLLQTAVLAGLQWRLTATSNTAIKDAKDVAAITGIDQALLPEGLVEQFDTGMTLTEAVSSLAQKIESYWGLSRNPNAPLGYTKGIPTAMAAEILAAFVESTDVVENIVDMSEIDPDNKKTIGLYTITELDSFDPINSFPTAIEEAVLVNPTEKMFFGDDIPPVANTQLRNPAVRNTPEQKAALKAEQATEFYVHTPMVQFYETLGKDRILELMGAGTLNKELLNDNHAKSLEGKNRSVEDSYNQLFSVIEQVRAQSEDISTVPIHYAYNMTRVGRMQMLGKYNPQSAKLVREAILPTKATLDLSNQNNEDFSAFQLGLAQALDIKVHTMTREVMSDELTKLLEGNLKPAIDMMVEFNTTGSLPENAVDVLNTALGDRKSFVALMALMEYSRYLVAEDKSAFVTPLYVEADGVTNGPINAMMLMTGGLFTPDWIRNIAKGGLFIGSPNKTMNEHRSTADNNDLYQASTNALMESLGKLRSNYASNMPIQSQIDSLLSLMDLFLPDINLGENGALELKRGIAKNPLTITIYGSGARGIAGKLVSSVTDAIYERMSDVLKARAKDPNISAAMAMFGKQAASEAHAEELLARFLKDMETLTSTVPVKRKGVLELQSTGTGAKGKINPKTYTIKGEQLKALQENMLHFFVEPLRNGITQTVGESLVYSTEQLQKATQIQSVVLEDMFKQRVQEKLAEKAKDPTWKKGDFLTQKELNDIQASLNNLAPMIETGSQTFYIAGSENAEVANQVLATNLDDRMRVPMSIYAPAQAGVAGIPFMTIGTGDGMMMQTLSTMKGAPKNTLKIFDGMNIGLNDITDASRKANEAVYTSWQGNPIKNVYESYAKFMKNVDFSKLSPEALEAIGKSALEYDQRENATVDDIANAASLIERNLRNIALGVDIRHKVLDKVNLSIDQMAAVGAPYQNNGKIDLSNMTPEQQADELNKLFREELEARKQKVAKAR", "assay": "filter; two orders of magnitude reduction", "details": "tags: N-terminal hexahistidine (pBAD); label: 32P end-label; hairpin, 8 bp stem; ssDNA; [none]"}, "[2]": {"target": "T1, N4 mini-vRNAP (His-tagged)", "assay": "filter; further one order of magnitude reduction", "details": "tags: N-terminal hexahistidine (pBAD); label: 32P end-label; hairpin; ssDNA; [none]"}}}
{"sequence": "TCCAAAAGAAGCGGAGCTTCTTT", "values": [{"measurement": "binding signal", "setting": "[1]", "result": "~100 fold lower affinity than wild type"}]}
{"sequence": "TCCAAAAGAAGCGGAGCTTCTTTTG", "values": [{"measurement": "binding signal", "setting": "[2]", "result": "~1000 fold lower affinity than wild type"}]}
